Assays:
[1] = target: T1, Mitogen-activated protein kinase 12 (Homo sapiens) (UniProt P53778); details: at 1 µM;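 note: values are averaged p38gamma kinase inhibition readings, compounds tested at 1 µM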
T1 sequence (whole entry): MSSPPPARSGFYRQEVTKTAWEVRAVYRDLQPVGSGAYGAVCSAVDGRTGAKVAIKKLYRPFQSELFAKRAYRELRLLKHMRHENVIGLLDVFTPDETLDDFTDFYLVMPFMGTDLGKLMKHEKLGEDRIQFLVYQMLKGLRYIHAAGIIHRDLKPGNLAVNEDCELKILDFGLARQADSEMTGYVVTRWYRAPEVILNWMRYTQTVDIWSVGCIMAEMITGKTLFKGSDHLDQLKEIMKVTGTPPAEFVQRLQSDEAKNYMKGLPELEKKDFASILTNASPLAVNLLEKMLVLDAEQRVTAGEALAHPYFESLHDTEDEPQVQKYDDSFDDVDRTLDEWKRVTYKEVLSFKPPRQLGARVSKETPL

[2] = target: SRSF protein kinase 1 (Homo sapiens) (UniProt Q96SB4); details: at 0.1 µM
Sequence of SRSF protein kinase 1 (Homo sapiens) (Q96SB4 whole entry, canonical isoform): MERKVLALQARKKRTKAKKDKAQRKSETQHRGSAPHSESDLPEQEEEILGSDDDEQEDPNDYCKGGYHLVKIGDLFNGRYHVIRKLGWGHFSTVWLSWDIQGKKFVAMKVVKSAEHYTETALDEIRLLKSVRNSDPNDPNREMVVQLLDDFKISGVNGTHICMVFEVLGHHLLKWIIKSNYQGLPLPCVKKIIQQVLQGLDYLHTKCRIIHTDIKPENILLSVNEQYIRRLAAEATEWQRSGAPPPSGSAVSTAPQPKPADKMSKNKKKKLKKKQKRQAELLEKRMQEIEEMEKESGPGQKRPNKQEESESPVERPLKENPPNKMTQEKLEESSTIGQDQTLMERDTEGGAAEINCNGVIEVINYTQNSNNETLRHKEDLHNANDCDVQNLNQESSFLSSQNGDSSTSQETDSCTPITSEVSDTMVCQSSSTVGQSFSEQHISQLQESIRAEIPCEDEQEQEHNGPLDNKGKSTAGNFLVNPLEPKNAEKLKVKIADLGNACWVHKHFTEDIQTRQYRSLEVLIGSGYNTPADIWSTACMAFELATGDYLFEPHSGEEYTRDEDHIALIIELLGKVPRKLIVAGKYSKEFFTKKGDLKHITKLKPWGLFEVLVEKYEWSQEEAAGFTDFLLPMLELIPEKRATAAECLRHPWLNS

[3] = target: SRSF protein kinase 1 (Homo sapiens) (UniProt Q96SB4); details: at 1 µM
[4] = target: Phosphatidylinositol 4,5-bisphosphate 3-kinase catalytic subunit alpha isoform (Homo sapiens) (UniProt P42336); details: at 0.1 µM
Sequence of Phosphatidylinositol 4,5-bisphosphate 3-kinase catalytic subunit alpha isoform (Homo sapiens) (P42336 whole entry, canonical isoform): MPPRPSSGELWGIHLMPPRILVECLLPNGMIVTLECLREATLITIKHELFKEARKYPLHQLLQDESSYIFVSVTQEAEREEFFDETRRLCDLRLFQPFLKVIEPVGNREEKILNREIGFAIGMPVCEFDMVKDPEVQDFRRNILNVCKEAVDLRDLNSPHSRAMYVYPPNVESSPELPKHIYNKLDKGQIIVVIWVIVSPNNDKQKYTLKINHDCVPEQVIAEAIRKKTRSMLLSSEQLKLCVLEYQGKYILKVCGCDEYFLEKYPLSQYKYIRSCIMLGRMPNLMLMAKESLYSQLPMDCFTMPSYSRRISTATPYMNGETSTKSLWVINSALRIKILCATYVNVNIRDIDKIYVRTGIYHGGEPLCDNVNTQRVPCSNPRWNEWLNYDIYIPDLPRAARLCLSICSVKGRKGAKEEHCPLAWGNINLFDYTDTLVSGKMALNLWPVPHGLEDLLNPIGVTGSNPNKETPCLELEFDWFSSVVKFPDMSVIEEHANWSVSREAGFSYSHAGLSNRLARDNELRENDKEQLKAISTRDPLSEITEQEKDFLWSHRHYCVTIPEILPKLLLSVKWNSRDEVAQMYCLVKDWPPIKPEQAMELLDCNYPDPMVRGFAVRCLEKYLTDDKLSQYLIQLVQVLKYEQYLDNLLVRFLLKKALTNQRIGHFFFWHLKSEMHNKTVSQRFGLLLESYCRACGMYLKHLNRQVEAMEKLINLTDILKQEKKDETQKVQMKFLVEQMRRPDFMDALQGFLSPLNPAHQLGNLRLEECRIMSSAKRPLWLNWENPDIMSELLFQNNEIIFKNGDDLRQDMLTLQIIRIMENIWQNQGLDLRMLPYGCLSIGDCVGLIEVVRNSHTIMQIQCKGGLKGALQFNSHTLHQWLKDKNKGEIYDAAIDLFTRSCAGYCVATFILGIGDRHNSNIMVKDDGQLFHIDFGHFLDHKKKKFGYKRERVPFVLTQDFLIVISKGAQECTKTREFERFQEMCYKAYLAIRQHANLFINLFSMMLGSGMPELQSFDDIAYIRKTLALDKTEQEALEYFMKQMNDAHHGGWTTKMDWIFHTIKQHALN

[5] = target: Phosphatidylinositol 4,5-bisphosphate 3-kinase catalytic subunit alpha isoform (Homo sapiens) (UniProt P42336); details: at 1 µM
[6] = target: T2, Phosphatidylinositol 4,5-bisphosphate 3-kinase catalytic subunit delta isoform (Homo sapiens) (UniProt O00329); details: at 0.1 µM
T2 sequence (whole entry): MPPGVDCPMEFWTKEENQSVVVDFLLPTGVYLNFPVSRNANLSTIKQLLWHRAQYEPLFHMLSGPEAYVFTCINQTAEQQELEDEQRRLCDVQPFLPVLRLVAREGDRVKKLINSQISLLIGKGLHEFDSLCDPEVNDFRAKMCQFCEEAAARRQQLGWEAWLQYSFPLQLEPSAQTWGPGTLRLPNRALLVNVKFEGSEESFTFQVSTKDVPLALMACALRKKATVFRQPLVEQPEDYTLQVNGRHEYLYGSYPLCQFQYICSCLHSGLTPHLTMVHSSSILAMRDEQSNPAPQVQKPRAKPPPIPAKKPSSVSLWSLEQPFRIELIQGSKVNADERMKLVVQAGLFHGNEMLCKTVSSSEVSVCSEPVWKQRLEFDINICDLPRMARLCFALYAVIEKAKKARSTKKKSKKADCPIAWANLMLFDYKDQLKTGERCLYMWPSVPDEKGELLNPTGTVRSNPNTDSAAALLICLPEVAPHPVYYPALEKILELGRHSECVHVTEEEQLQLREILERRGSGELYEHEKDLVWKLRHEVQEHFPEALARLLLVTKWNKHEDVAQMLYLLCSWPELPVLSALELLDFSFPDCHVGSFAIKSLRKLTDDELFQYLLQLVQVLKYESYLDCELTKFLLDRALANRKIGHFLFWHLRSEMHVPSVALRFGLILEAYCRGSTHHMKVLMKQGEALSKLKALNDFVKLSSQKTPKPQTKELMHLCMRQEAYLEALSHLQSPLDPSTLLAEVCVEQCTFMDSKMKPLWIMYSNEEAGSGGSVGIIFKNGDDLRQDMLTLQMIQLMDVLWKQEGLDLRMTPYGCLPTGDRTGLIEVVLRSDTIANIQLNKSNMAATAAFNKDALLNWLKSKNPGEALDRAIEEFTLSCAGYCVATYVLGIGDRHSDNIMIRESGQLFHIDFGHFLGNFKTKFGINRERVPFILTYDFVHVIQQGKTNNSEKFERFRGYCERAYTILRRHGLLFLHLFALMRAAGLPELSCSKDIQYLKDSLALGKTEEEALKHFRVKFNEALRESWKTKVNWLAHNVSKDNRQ

[7] = target: T2, Phosphatidylinositol 4,5-bisphosphate 3-kinase catalytic subunit delta isoform (Homo sapiens); details: at 1 µM
[8] = target: Phosphatidylinositol 4-kinase beta (Homo sapiens) (UniProt Q9UBF8); details: at 0.1 µM
Sequence of Phosphatidylinositol 4-kinase beta (Homo sapiens) (Q9UBF8 2-816 limits assumed): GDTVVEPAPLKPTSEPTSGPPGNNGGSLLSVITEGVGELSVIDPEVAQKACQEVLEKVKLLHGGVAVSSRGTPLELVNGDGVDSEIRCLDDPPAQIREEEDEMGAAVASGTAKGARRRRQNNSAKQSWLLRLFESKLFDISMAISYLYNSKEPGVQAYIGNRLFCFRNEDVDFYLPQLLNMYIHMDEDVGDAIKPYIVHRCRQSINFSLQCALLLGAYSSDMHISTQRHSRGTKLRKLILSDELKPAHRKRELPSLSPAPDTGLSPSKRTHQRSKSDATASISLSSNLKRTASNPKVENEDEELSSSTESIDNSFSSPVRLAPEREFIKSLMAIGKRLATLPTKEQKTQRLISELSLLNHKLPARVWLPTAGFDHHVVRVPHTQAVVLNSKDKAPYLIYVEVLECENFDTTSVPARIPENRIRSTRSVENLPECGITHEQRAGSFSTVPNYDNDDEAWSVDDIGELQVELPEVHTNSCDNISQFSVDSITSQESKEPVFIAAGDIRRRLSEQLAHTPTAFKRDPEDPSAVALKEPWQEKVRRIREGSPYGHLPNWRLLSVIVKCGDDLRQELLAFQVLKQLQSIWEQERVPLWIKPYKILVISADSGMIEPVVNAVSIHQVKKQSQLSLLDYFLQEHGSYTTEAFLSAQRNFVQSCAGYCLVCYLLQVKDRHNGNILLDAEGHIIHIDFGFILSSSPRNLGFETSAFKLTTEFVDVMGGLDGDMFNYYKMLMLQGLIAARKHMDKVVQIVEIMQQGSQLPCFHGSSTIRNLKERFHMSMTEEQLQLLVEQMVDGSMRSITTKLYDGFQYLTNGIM

[9] = target: Phosphatidylinositol 4-kinase beta (Homo sapiens) (UniProt Q9UBF8); details: at 1 µM
[10] = target: Sphingosine kinase 1 (Homo sapiens) (UniProt Q9NYA1); details: at 0.1 µM
Sequence of Sphingosine kinase 1 (Homo sapiens) (Q9NYA1 whole entry): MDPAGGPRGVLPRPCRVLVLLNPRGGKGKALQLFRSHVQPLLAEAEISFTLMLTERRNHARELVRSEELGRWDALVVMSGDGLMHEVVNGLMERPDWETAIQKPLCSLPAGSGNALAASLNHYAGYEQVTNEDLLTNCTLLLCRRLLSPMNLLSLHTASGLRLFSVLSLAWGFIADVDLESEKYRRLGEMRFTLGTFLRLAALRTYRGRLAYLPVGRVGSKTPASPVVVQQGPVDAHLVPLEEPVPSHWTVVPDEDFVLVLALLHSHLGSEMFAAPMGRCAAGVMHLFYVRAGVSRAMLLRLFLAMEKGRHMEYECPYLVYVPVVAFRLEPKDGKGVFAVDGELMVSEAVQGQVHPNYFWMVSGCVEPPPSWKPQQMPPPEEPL

[11] = target: Sphingosine kinase 1 (Homo sapiens) (UniProt Q9NYA1); details: at 1 µM
[12] = target: T3, Sphingosine kinase 2 (Homo sapiens) (UniProt Q9NRA0); details: at 0.1 µM
T3 sequence (whole entry): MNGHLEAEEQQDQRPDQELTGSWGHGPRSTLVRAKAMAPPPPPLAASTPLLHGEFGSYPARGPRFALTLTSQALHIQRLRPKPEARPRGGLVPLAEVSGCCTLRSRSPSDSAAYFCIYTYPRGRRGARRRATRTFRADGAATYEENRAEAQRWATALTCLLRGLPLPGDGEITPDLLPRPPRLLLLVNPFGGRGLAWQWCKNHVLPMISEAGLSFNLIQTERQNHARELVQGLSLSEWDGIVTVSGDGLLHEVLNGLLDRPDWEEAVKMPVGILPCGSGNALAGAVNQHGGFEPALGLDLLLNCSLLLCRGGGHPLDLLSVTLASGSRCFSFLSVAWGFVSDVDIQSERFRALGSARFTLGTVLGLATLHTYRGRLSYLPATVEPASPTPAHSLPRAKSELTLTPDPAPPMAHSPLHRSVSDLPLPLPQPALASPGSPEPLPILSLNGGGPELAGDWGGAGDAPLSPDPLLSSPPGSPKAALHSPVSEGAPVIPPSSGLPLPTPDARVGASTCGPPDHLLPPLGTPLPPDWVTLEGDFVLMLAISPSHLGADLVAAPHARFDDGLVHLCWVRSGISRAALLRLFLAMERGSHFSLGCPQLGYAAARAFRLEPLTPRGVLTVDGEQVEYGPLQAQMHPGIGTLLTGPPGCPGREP

[13] = target: T3, Sphingosine kinase 2 (Homo sapiens); details: at 1 µM
[14] = target: Casein kinase II subunit alpha (Homo sapiens) (UniProt P68400); details: at 0.1 µM
Sequence of Casein kinase II subunit alpha (Homo sapiens) (P68400 whole entry, looked up): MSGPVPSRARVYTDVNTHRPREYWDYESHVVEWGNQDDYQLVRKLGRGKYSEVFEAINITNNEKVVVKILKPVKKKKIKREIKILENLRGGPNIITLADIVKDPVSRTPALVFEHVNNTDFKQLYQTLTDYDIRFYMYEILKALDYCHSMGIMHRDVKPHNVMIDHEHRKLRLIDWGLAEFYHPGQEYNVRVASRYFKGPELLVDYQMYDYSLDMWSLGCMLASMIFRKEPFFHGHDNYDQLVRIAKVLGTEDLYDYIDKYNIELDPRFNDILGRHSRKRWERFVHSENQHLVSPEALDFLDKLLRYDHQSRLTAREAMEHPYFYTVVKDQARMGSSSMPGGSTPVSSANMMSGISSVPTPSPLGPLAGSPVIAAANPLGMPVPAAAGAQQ

[15] = target: Casein kinase II subunit alpha (Homo sapiens) (UniProt P68400); details: at 1 µM
[16] = target: T4, Inhibitor of nuclear factor kappa-B kinase subunit alpha (Homo sapiens) (UniProt O15111); details: at 0.1 µM
T4 sequence (whole entry): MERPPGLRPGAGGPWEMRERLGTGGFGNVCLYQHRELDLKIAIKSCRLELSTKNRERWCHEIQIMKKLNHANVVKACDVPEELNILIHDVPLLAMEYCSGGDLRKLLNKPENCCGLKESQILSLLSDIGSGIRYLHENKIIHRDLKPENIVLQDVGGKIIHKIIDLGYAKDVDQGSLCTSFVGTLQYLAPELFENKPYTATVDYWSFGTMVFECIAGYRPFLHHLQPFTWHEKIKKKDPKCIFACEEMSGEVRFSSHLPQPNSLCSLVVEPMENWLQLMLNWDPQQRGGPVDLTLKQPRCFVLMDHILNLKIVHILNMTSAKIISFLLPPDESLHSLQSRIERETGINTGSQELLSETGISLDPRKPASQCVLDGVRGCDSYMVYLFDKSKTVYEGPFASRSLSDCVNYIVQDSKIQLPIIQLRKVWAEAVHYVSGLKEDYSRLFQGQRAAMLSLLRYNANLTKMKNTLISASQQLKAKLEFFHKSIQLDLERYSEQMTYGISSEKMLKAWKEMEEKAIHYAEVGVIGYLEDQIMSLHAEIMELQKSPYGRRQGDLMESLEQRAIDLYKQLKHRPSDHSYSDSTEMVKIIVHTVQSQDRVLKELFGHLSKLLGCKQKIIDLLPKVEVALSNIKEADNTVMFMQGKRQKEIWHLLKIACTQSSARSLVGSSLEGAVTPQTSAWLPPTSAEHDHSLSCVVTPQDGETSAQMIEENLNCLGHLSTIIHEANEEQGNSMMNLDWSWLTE

[17] = target: T4, Inhibitor of nuclear factor kappa-B kinase subunit alpha (Homo sapiens); details: at 1 µM
[18] = target: T5, Inhibitor of nuclear factor kappa-B kinase subunit beta (Homo sapiens) (UniProt O14920); details: at 0.1 µM
T5 sequence (whole entry): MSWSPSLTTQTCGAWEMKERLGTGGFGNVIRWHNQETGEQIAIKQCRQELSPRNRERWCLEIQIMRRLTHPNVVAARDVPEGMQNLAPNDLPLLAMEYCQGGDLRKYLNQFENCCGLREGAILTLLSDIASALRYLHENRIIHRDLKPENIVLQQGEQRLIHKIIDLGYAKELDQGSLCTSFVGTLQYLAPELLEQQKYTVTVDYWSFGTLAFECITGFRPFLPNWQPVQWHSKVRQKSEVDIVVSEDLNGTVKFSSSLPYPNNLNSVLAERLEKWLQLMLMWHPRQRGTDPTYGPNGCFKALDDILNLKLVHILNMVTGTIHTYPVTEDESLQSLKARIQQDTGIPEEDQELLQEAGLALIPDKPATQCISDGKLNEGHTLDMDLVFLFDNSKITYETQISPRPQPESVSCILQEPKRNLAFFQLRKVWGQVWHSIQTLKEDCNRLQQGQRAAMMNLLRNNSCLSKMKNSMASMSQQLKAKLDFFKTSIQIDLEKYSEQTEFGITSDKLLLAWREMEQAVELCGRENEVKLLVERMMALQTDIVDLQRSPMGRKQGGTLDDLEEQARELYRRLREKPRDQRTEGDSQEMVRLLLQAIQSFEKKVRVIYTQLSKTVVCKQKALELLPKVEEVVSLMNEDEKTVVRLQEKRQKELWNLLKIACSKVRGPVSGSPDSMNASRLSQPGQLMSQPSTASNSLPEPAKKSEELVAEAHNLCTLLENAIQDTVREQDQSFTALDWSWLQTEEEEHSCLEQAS

[19] = target: T5, Inhibitor of nuclear factor kappa-B kinase subunit beta (Homo sapiens); details: at 1 µM
[20] = target: T6, Inhibitor of nuclear factor kappa-B kinase subunit epsilon (Homo sapiens) (UniProt Q14164); details: at 0.1 µM;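 note: mean inhibition of IKKε reported, from the GSK PKIS dataset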
T6 sequence (whole entry): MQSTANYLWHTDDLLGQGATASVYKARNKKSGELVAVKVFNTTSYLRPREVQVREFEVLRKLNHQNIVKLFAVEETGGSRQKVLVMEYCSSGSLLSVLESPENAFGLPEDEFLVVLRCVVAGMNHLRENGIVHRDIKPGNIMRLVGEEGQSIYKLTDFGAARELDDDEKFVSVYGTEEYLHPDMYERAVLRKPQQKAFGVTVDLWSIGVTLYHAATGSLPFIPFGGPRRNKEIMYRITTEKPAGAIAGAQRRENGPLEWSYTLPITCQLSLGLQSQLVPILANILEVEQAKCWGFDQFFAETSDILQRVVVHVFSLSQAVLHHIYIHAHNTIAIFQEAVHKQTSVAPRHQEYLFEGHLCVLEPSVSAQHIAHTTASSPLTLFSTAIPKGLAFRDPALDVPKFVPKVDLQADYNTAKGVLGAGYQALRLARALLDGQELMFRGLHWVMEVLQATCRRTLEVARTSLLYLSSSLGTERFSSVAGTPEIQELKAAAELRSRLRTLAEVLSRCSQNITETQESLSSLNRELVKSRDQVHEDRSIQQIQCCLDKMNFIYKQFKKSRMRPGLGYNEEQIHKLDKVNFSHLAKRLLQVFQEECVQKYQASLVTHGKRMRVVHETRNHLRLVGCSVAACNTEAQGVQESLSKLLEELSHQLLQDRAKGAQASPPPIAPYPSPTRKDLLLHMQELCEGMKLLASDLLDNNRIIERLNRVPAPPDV

SMILES	inhibition [1]	inhibition [2]	inhibition [3]	inhibition [4]	inhibition [5]	inhibition [6]	inhibition [7]	inhibition [8]	inhibition [9]	inhibition [10]	inhibition [11]	inhibition [12]	inhibition [13]	inhibition [14]	inhibition [15]	inhibition [16]	inhibition [17]	inhibition [18]	inhibition [19]	inhibition [20]
c1ccc(-c2nc3n(c2-c2ccc4c(c2)OCO4)CCC3)nc1	1.88%	-0.51%	-1.84%	5.05%	7.23%	6.67%	8.16%	-3.19%	-2.19%	-1.79%	0.44%	-0.36%	0%	0.8%	1.12%	0.69%	-5.83%	3.06%	-0.72%	1.33%
CS(=O)(=O)CCNCc1ccc(-c2ccc3ncnc(Nc4ccc(OCc5ccccc5)c(C(F)(F)F)c4)c3c2)o1	2.8%	-2.41%	-1.93%	4.02%	4.89%	0.55%	2.2%	-0.29%	1.06%	0.51%	3.88%	-1.22%	0.8%	10.8%	4.64%	5.21%	0.84%	9.46%	10.4%	6.52%
